# Screens as filed in PubChem.
# D2 antagonist = D2 dopamine receptor (human) antagonism; HEK293 TREx D2 cells, calcium flux, dopamine EC80; inhibition, % at 10 µM; actives 2% (n = 340,000); AID 485344; in the data active means inhibition above about 30%; inactive means below that, where a call was filed
# Target sequence (P14416 whole entry, looked up): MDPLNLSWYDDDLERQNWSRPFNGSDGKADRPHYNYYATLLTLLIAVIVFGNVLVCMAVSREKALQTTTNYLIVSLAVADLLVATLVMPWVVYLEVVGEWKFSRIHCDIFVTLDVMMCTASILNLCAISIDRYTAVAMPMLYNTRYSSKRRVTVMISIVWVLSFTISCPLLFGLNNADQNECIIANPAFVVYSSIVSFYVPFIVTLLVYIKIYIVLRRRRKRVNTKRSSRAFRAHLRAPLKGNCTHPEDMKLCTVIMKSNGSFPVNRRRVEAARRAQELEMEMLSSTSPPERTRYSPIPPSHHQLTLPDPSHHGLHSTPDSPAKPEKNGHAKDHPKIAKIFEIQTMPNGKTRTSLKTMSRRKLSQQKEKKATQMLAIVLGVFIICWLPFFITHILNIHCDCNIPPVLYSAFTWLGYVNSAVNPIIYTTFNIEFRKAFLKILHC
#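 HEK293 T-REx D2 cells, tet-induced, calcium dye no-wash. Cpd pintool add, 180 s kinetic, then EC80 DA, 180 s kinetic. Ca flux read.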
# D2 ag-1 = D2 dopamine receptor (human) agonism | HEK293 T-REx D2 cells, calcium flux agonist mode | activation, % at 2 µM | actives 0.53% (n = 340,000) | AID 485358;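 active means activation over 3 SD above normal in the single-dose calcium agonist read, cut at about 30% in these data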
#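 Agonism is scored from calcium flux in a force-coupled, inducible HEK293 cell line expressing D2, read kinetically for 180 s after compound addition against dopamine controls.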
# D2 ag-2 = agonists of human D2 dopamine receptor (beta-arrestin) | activation, % (concentration not given with the values) | DiscoveRx PathHunter D2 beta-arrestin, luminescence, 90 min; 100% = 57 uM dopamine signal | actives 0.084% (n = 360,000); in the data active means activation above about 40%; inconclusive means between about 15% and that limit
#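 DiscoveRx PathHunter D2 beta-arrestin cells (2,100/well) attached overnight, then compound-stimulated 90 min at 37 C in HBSS/10 mM HEPES/0.1% Tween-20 buffer; beta-galactosidase complementation read by luminescence after 1 h at ambient temperature. Dopamine 57 uM final (EC100) as control.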
# D2 PAM-1 = D2 dopamine receptor (human) potentiation | P14416 | HEK293 T-REx D2, calcium flux, EC20 dopamine potentiation | potentiation, % at 10 µM | actives 0.34% (n = 340,000) | AID 485347;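 active means potentiation over 3 SD above the plate norm, cut at about 30% in these data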
#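 Potentiation of an EC20 dopamine calcium response is measured in a force-coupled, tetracycline-inducible Hek293 Trex D2 line. Compound-only kinetic reads over 180 s flag agonists before dopamine addition.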
# D2 PAM-2 = positive allosteric modulators of human D2 dopamine receptor | AID 624464 | potentiation, % (test concentration not listed) | DiscoveRx D2 beta-arrestin cells, luminescence, 90 min; 100% = 57 uM dopamine signal | actives 0.23% (n = 360,000) | P14416; in the data active means potentiation above about 50%; inconclusive means mostly about 30% to 49%
#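 D2 cells co-treated with compound plus 50 nM dopamine (EC20) for 90 min at 37 deg C to detect potentiation. Beta-arrestin recruitment was read as enzyme-fragment luminescence after 1 h at ambient temperature. Full response was set by 57 uM dopamine.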
# Numbers stand for hits; i = inactive; ? = inconclusive; nt = no result shown. This is a sample that favours compounds with a hit; in the whole collection about 2.4% have one here.
SMILES,D2 antagonist,D2 ag-1,D2 ag-2,D2 PAM-1,D2 PAM-2
Nc1ccc(C(=O)N2CCN(S(=O)(=O)c3ccc(Br)cc3)CC2)cc1[N+](=O)[O-],35,i,i,i,i
COc1ccc(Nc2ncc3c(n2)CC(c2ccc(C)cc2)CC3=O)cc1 (stereo not drawn),36,i,i,i,i
CCCCN(C)Cc1c(O)ccc2c(-c3ccccc3)cc(=O)oc12,64.1,i,i,nt,i
O=[N+]([O-])c1cccc(-c2ccc(CN3CCCCC3)o2)c1,81,i,i,i,i
Cc1ccc[n+](CC(=O)N2CCCc3ccccc32)c1,31.2,i,i,i,i
Cc1ccc(C(=O)c2cn(Cc3c(F)cccc3Cl)c3nc(C)ccc3c2=O)cc1,nt,i,nt,i,nt
CC(C)C(=O)n1nc(-c2cccnc2)nc1NCc1ccc(F)cc1,i,i,i,46,i
O=C(NC1CCCC1)c1cc(-c2ccccc2O)on1,47.5,i,i,i,i
COc1ccccc1N1CCN(CCc2n[nH]c(=S)n2-c2ccccc2)CC1,52,i,i,i,i
COc1ccc(-n2c(=S)[nH]c3c(sc(=S)n3-c3ccccc3)c2=O)c(OC)c1,i,i,i,37.0,i
CCOc1cc(-c2c(C)c(C)nc(N)c2C#N)ccc1O,i,i,?,i,i
CCCCCCOC(=O)c1ccc(OC(=O)c2cccnc2)cc1,i,i,i,i,i
O=C(c1ccc2c(c1)N(Cc1ccccc1)C(=O)c1ccccc1S2=O)N1CCC(Cc2ccccc2)CC1 (stereo not drawn),nt,i,nt,i,nt
CCc1ccc(NC(=O)C(=O)NCC(c2ccc3c(c2)OCO3)N2CCOCC2)cc1 (stereo not drawn),nt,i,nt,i,nt
COc1ccc(/C=N/NC(=O)c2ccncc2)c(OC)c1,i,i,i,i,i
CCOC(=O)Cc1csc(NC(=O)COc2ccc3ccccc3c2)n1,58.7,i,i,i,i
O=C(COc1ccccc1-c1ccccc1)N/N=C/c1cccc2ccccc12,i,i,i,i,i
O=C(CSc1ncc2c(n1)-c1ccc(Cl)cc1N(Cc1ccccc1)S2(=O)=O)Nc1ccccc1C(F)(F)F,nt,i,nt,i,nt
COc1cccc(C(C(=O)NC2CCCCC2)N(Cc2ccco2)C(=O)c2ccccn2)c1 (stereo not drawn),34,i,i,i,i
Cn1nc(C(=O)Nc2cccc(C(F)(F)F)c2)c2c1-c1ccccc1S(=O)(=O)C2,nt,i,nt,i,nt
O=C(CCCCCn1c(=O)[nH]c2ccccc2c1=O)N1CCN(Cc2ccc3c(c2)OCO3)CC1,i,34.7,i,i,i
O=C(c1cc2nc(-c3cccs3)cc(C(F)(F)F)n2n1)N1CCCc2ccccc21,31,i,i,i,i
CCOC(=O)N=S(N)(=O)c1ccc(Cl)cc1 (stereo not drawn),i,i,i,30.9,i
COc1ccc(-c2[nH]c(-c3ccccc3)nc2SCC(=O)Nc2ccc3c(c2)OCO3)cc1,nt,i,nt,i,nt
COc1ccc(C)cc1NC(=O)CC(=O)Nc1ccc2nc3n(c(=O)c2c1)CCCCC3,nt,i,nt,i,nt
SMILES,D2 antagonist,D2 ag-1,D2 ag-2,D2 PAM-1,D2 PAM-2
O=C(NCC(c1ccco1)N1CCN(c2ccccc2F)CC1)c1cccs1 (stereo not drawn),i,i,?,i,i
Cc1c(C(=O)Nc2ccc(Br)cc2F)oc2ccc(S(=O)(=O)N3CCCCC3)cc12,nt,nt,nt,i,nt
CCOC(=O)c1c(-c2cccc([N+](=O)[O-])c2)csc1NC(=O)C1CC1,i,i,i,i,55
O=c1cc(-c2ccccc2Cl)oc2ccc([N+](=O)[O-])c(O)c12,i,i,i,i,i
CCN(CC)c1ccc(C2C(C(N)=O)=C(C)Nc3nc(SCc4ccccc4Cl)nn32)cc1 (stereo not drawn),nt,i,nt,i,nt
CCOC(=O)C1=C(COC(=O)C(CC)c2ccccc2)NC(=O)NC1C (stereo not drawn),i,i,i,30.1,i
Cc1ccc(Cl)cc1N1CCN(C(=O)CSc2nnc3n2C(C)(C)Cc2ccccc2-3)CC1,i,i,i,31,i
CCCC12CN3CC(C)(CN(C1)C3c1ccc(CC)cc1)C2=O (stereo not drawn),nt,nt,nt,i,nt
CC1=C(CC(=O)c2ccc(Cl)cc2)C(=O)c2ccccc2C1=O,nt,nt,i,nt,55
COc1ccc(OC)c(CCNC(=O)CN2C(=O)CC(C)(C)S(=O)(=O)c3ccccc32)c1,i,i,i,34,i
COc1ccccc1OC(=O)C1CC(=O)N(c2ccc(Cl)cc2)C1 (stereo not drawn),i,i,i,34,i
COc1cccc(CNC(=O)CCc2c(C)c3cc4c(C)c(C)oc4cc3oc2=O)c1,nt,i,nt,i,nt
CCC1(c2ccccc2)NC(=O)N(CC(=O)Nc2cc(S(=O)(=O)N3CCCCCC3)ccc2OC)C1=O (stereo not drawn),nt,nt,i,nt,63
C=CCn1c(/N=C/c2ccc(N(C)C)cc2)nc2ccccc21,nt,nt,i,nt,i
COC(=O)c1[nH]c2cccc(OC)c2c1NC(=O)CCN1CCN(c2cccc(Cl)c2)CC1,38,i,nt,i,nt
O=C(Nc1ccc(S(=O)(=O)N(Cc2ccccc2)c2ccccc2)cc1)c1ccc(F)cc1,nt,i,nt,i,nt
Cc1ccc(CNc2ncnc3c2c(-c2ccccc2)cn3-c2ccccc2)cc1,nt,i,nt,i,nt
CCOC(=O)C1CCCN(C(=O)c2cc3c(=O)n4ccccc4nc3s2)C1 (stereo not drawn),i,i,i,44.2,i
Cc1ccc(Cl)cc1NC(=O)COC(=O)c1ccccc1O,i,i,i,i,i
CCOc1ccc(NS(=O)(=O)c2ccc(OCC(=O)N3CCCC3)cc2)cc1,51,i,i,i,i
Fc1ccc(-c2noc3ncnc(NC4CCCCC4)c23)cc1,nt,i,nt,i,nt
C/C(=N/O)c1c(O)c(C)c(-c2ccccc2)n(-c2ccccc2)c1=O,i,i,i,i,i
CC(=O)Cn1c(CN2CCCCC2)nc2ccccc2c1=O,i,i,i,i,i
CCOC(=O)Nc1sc(NS(=O)(=O)c2ccccc2)nc1C,i,i,i,i,86.4
CCc1c(C(C)S(=O)(=O)c2ccccc2)[nH]c(=O)n1CC (stereo not drawn),35,i,i,i,i
SMILES,D2 antagonist,D2 ag-1,D2 ag-2,D2 PAM-1,D2 PAM-2
COc1cccc(CNS(=O)(=O)c2ccc3c(c2)N(C(C)=O)CCO3)c1,61,i,i,i,i
O=C(c1cc(-c2ccc(Cl)cc2)on1)N(Cc1cccc(F)c1)Cc1ccco1,nt,i,nt,i,nt
O=C1C2CCCN2C(=O)N1CCCN1CCN(c2cccc(Br)c2)CC1 (stereo not drawn),i,i,i,i,i
Cc1[nH]n2c(=O)c3c(nc2c1-c1ccc(Cl)cc1)CCC3,75,i,i,i,i
CCCc1nnc(NC(=O)CCS(=O)(=O)c2ccccc2)s1,i,i,i,32,i
O=C(Cn1cc(S(=O)(=O)N2CCCC2)c(S(=O)(=O)N2CCCC2)c1)Nc1ccccc1,nt,i,nt,i,nt
Cc1ccc(Sc2ccc(N3CCC(C(=O)Nc4ccc(Cl)cc4)CC3)nn2)cc1,nt,i,nt,i,nt
COc1ccccc1N1CCN(S(=O)(=O)c2ccc3c(c2)CC(C)N3C(C)=O)CC1 (stereo not drawn),33,i,i,i,i
